In PubChem BioAssay AID602429 (Sanford-Burnham Center for Chemical Genomics, 2012) one finds inhibition data, which are given here for 81 compounds.

The campaign covered roughly 360,000 compounds. About 1,200 (0.33%) were called active. This excerpt belongs to a sample that is enriched for actives. Unmarked numbers belong to inactive results. Cut-off read from the data, not from the text of the source: active = inhibition above about 37%; inactive = the rest.

Chain of Small ubiquitin-related modifier 1 (Homo sapiens) (P63165 whole entry, looked up): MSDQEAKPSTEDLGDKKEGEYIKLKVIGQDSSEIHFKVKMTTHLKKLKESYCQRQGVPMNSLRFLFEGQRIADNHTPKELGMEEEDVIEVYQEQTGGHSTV

The experiment concerns the target Small ubiquitin-related modifier 1 (Homo sapiens) (UniProt P63165). In words: SUMO1 binding to interaction partners, disruption – biochemical, uHTS, primary screen (AID 602429). Particulars: SUMO1 binding to a labelled peptide, TR-FRET, 1 h; at 20 µM; active compounds read high.
For orientation: inhibition means the relative decrease from the control value, in per cent. On to `O=C1C2C3C=CC(C4CC34)C2C(=O)N1c1nccs1` (stereo unspecified), for which the inhibition was 0.623%.
The same measure for `O=C(NNC(=S)NC(=O)c1cn(-c2ccccc2)nc1-c1ccccc1)c1ccncc1`: 7.64%.
Consider `CC(C)c1nc(SCC(=O)NC(=O)NC(C)(C)C)n[nH]1`, for which the inhibition is 1.88%.
The same measure for `CCCn1c(N)c(C(=O)CSc2nc3ccccc3c(=O)n2-c2ccc(OC)cc2)c(=O)[nH]c1=O`: 46.9% (active).
To `CC(=O)Nc1ccc(S(=O)(=O)N2CCC(C(=O)N[C@@H](Cc3ccccc3)C(=O)O)CC2)cc1` belongs 0.0701%.
As to `COc1ccc(NC(=S)N2CCC(NC(=O)c3cccc(F)c3)CC2)cc1`, the inhibition is 4.71%.
For `Oc1c(Cl)cc(Cl)c(Cl)c1Cc1c(O)c(Cl)cc(Cl)c1Cl`, the inhibition was 68.6% (active).
The same measure for `COC(=O)CNC(=O)c1ccc(OC2CCN(C(=O)C3CC3)CC2)cc1`: -0.596%; for `N#C/C(=C/c1cccc([N+](=O)[O-])c1)c1nnc2n1CCCCC2`: -13.1%.
To `CC(=O)NN=C(C)c1ccc(NC(=O)C2CC2)cc1` belongs -0.643%.
`CC(=O)c1nn(-c2ccccc2)c(=Nc2ccccc2)cc1C`: the inhibition was -14.6%.
Regarding `CCOc1ccc(NC(=O)c2ccc(NC(=O)COC(=O)c3ccc(NC(=O)CC#N)cc3)cc2)cc1`, the inhibition was 58.6% (active).
To `COc1ccc(OC)c(Nc2nc3ccccc3n3cnnc23)c1` belongs 47.2% (active); to `CC(=O)Nc1ccc(NC(=O)CSc2nnc(C3CC3)n2-c2ccccc2)cc1`, 3.94%.
As for `CSCC[C@H](NC(=O)NC1CCCC1)C(=O)O`, the inhibition is 2.79%.
On to `CCCC(C(=O)n1nc(C)cc1C)C(NS(=O)(=O)c1ccc(C)cc1)c1ccccc1` (stereo unspecified), for which the inhibition is -1.84%.
To `Cc1nc([N+](=O)[O-])cn1CC(=O)Nc1ccc2c(c1)OCO2` belongs -6.05%; to `Cc1c(CCC(=O)O)c(=O)oc2c(C)c(OCc3ccccc3Cl)ccc12`, 56.6% (active).
The same measure for `Cc1ccc(SC(CC(=O)c2ccc(C(C)(C)C)cc2)C(=O)O)cc1` (stereo unspecified): 1.42%.
To `CCOc1ccc(C(=O)Nc2cccc(SC)c2)cc1` belongs -1.79%; to `CCOC(=O)C1=C(C)NC(C)=C(C(=O)OCC)C1C1=COCCO1`, -7.71%; to `O=C(NNC(=O)c1ccc(-c2ccccc2)cc1)Nc1ccccc1`, 2.2%.
Turning to `CCC1(C)COC(c2ccc(OC)c(OC)c2)OC1` (stereo unspecified), the inhibition is 0.985%.
`COc1cc(C2C(C(=O)Nc3ccccc3OC)=C(C)Nc3ncnn32)ccc1O` (stereo unspecified): the inhibition is -0.861%.
To `Nc1ccc2[nH]c(=S)sc2c1` belongs 65% (active); to `COCCNC(=O)c1ccc2nc(Cc3ccc(OC)c(OC)c3)oc2c1`, 0.593%.
The same measure for `O=C(Cn1cnc2ccccc21)N/N=C/c1ccco1`: -6.39%; for `COc1ccc(CCNc2nc3ccc(C)cc3n3cnnc23)cc1OC`: 2.61%.
To `COc1ccc(-n2nnnc2SCC(=O)NCc2cccs2)cc1` belongs 43.1% (active); to `Cc1ccc2[nH]c3c(=O)n(Cc4ccccn4)cnc3c2c1`, 2.63%; to `Cc1ccc(S(=O)(=O)NCCSC(C)(C)C)cc1`, 2.52%.
On to `O=C(NC1CCCCC1)c1ccc(CNc2c(N3CCOCC3)c(=O)c2=O)cc1`, for which the inhibition was -0.641%.
The same measure for `Clc1ccc(C2=CSC3=Nc4cccc5cccc(c45)N23)cc1`: 55.4% (active); for `CCC(C)CCN1CCN=C1N(C)C` (stereo unspecified): 1.08%; for `COc1cc(NC(=O)C2=CC(c3ccco3)=NS(=O)(=O)N2C)cc(OC)c1OC`: -26.3%.
The same measure for `O=C(CSc1cccc[n+]1[O-])NCCCc1ccccc1`: -1.78%; for `CN(C(=O)COC(=O)c1cc(=O)[nH]c2ccccc12)C1CCCCC1`: -17.9%.
To `COc1ccc(Br)cc1/C=N/Nc1ccc(S(=O)(=O)Nc2ccccc2C(=O)O)cc1[N+](=O)[O-]` belongs 108% (active); to `CCOc1ccc(C(=O)NCC(=O)N2CCN(c3ccc(C(F)(F)F)cn3)CC2)cc1`, -1.81%.
In the case of `COc1ccc(NC(=O)CN(C)C(=O)c2cc(C)oc2C)cc1`, the inhibition is -3.07%.
The same measure for `Cc1cc(S(=O)(=O)c2cc3ccc(O)c(C)c3oc2=O)ccc1F`: -12.4%.
Turning to `COc1ccc(OC)c(NC(=S)N2CCc3ccccc3C2)c1`, the inhibition is 0.375%.
Consider `CC(=O)c1c(C)[nH]c(C(=O)CN2C(=O)NC(C)(C)C2=O)c1C`, for which the inhibition was -2.31%.
As to `COc1ccccc1NC(=O)C1=C(C)Nc2nc3ccccc3n2C1c1cccs1` (stereo unspecified), the inhibition was -1.24%.
To `Cc1ccc(C(=O)O)cc1-c1ccc(/C=C2\SC(=O)N(CC(=O)Nc3ccc4c(c3)OCO4)C2=O)o1` belongs 106% (active); to `O=C(NCc1ccccc1)c1ccc(CNc2c(N3CCCC3)c(=O)c2=O)cc1`, -2.77%.
To `COc1ccc(-c2oc3ncn(Cc4ccco4)c(=N)c3c2-c2ccc(OC)cc2)cc1` belongs -9.5%; to `COc1ccccc1NC(=O)c1cc(Cl)nnc1Cl`, -6.09%; to `Cc1ccc(S(=O)(=O)N2CCN(C(=O)Cn3c(=O)cnc4ccccc43)CC2)c(C)c1`, -18.5%.
The same measure for `O=C(Cc1ccsc1)N1CCN(S(=O)(=O)c2cc(C(F)(F)F)cc(C(F)(F)F)c2)CC1`: 32.3%.
As to `COc1ccc(C(=O)NCc2ccccc2C)cc1S(=O)(=O)NC1CCCC1`, the inhibition was 0.24%.
To `Cc1cc(OCCCC(=O)Nc2cc(S(=O)(=O)N3CCOCC3)ccc2N2CCOCC2)ccc1Cl` belongs -3.23%; to `CCN(c1ccccc1)S(=O)(=O)c1cccc(C(=O)NCc2ccccc2CN2CCOCC2)c1`, -2.56%; to `O=C(Nc1cccc(-c2nc3ccccc3[nH]2)c1)c1ccc(C(=O)Nc2cccc(-c3nc4ccccc4[nH]3)c2)cc1`, 56.6% (active).
To `Cn1c(=O)c2cc(S(=O)(=O)NCCC(=O)Nc3ccc(F)cc3F)ccc2n(C)c1=O` belongs -1.62%.
To `COc1ccc(-c2csc(C(O)c3cccc(Cl)c3)n2)cn1` (stereo unspecified) belongs -2.47%.
For the compound `Cc1cccc(-[n+]2c(-c3cccc(Br)c3)[nH]c3nc4ccccc4nc32)c1`, the inhibition is 1.4%.
To `O=C(COc1coc(CN2CCN(c3ccccc3)CC2)cc1=O)N1CCc2ccccc21` belongs -4.23%; to `Cc1onc(-c2ccccc2)c1C(=O)NNC(=S)NC(=O)c1ccc(F)cc1`, 61.3% (active); to `Cc1ccsc1/C=N/n1c(=S)[nH]nc(C)c1=O`, -0.0625%.
Regarding `CC1(C)CC(=O)C=C(c2ccc(COC(=O)c3cc(F)cc(F)c3)cc2)C1=O`, the inhibition is -22.7%.
The same measure for `COc1ccc(-n2c(SCC(=O)NCc3cccs3)nnc2-c2ccoc2C)cc1`: -0.51%; for `CCOC(=O)C1=C(COC(=O)[C@H](C)NS(=O)(=O)c2ccccc2F)NC(=O)NC1C` (stereo partly specified): 2.53%.
The same measure for `C=C1c2c(Cl)ccc(O)c2C(O)=C2C(=O)[C@]3(O)C(O)=C(C(N)=O)C(=O)[C@@H](N(C)C)[C@@H]3[C@@H](O)C12` (stereo partly specified): 62.7% (active).
To `O=C(CN1CCCCCC1)Nc1c(Cl)cc(Cl)cc1Cl` belongs -1.26%.
On to `O=[N+]([O-])c1c(NCCO)cc(Sc2nc3ccccc3s2)c2nonc12`, for which the inhibition was 48.4% (active).
To `CCCCn1c(SCc2ncc(-c3ccccc3)o2)nc2cc(S(N)(=O)=O)ccc21` belongs 0.0839%; to `COc1ccc2c(-c3ccccc3)cc(SCC(=O)N(C)C3CCS(=O)(=O)C3)nc2c1` (stereo unspecified), 0.193%; to `COc1ccc(Cl)cc1NC(=O)COC(=O)c1ccc(Br)o1`, 3.41%.
To `COc1cccc(-c2cc3nc4c(c(N5CCC6(CC5)OCCO6)n3n2)CCCC4)c1` belongs 1.23%; to `CCOc1ccc(NC(=O)c2ccc(NC(=O)CN3C(=O)C(=O)N(CC(C)C)C3=O)cc2)cc1`, 6.4%.
To `COc1cc(OC)c(OC)cc1/C=N/Nc1ncnc2c1[nH]c1ccc(C)cc12` belongs 60.7% (active); to `CC1CCCC(NC(=O)CSc2nccn2C)C1C` (stereo unspecified), -1.19%; to `C/C(CC(=O)NC(C)c1ccccc1)=N\NC(N)=S` (stereo unspecified), -2.76%.
Turning to `Cc1nc2ccccc2c(C)c1C(=O)c1ccc(F)cc1`, the inhibition is -0.636%.
To `COc1ccc(Cc2cc(-c3ccc(F)cc3)n[nH]c2=O)cc1` belongs -0.22%; to `Cn1c2ccccc2c(=O)c2c(=O)n(Cc3ccco3)c(COc3ccccc3)nc21`, 42.3% (active).
To `C=CCNC(=S)NNc1ncnc2sc3c(c12)CC(C)(C)OC3` belongs -4.03%; to `CCCCn1c(N)c(N(CCOC)C(=O)c2cccc(S(=O)(=O)N3CCCCC3)c2)c(=O)[nH]c1=O`, 1.21%.
The same measure for `Cc1nc(-c2ccccc2)sc1-c1nc(-c2ccccc2)ncc1S(=O)(=O)c1ccccc1`: 56.4% (active); for `COC(=O)c1cc2occc2n1Cc1nc(-c2ccccc2C)oc1C`: 0.0493%.
